Source: PubChem BioAssay (EPA / NIEHS)
Results filed as inconclusive are left out. Activity calls are given as the source filed them. Rule for the calls, unless noted: active = hit-call score of the fitted dose curve at least 0.9, where 1 is the maximum; inactive = score below 0.9.

Experiments:
[1] = molecular target: Estrogen-related receptor gamma (Homo sapiens) (UniProt P62508); test: ATG_ERRg_TRANS: Attagene TRANS-FACTORIAL HepG2 Assay for human Estrogen-Related Receptor gamma (ERRg) (AID 2282977; active = hit-call score of the fitted dose curve at least 0.9, where 1 is the maximum;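 note: hits increase reporter signal over DMSO so potencies reflect activators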); details: HepG2 Attagene TRANS reporter, ERRg transactivation
Chain of Estrogen-related receptor gamma (Homo sapiens) (P62508 whole entry, looked up, the tested form may be a part): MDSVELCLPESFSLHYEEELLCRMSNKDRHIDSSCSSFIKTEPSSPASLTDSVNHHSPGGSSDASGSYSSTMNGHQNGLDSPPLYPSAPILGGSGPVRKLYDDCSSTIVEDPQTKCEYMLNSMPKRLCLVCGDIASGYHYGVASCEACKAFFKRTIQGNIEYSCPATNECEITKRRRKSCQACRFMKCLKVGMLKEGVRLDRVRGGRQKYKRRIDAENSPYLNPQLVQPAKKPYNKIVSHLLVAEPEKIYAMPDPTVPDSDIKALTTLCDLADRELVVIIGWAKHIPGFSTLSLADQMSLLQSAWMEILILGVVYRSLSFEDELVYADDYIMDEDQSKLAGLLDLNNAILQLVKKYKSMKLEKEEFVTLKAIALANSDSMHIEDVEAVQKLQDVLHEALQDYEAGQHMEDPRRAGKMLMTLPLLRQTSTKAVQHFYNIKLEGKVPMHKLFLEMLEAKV
Procedure, shortened: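 Transfect HepG2 with multiple GAL4-UAS reporter transcription units; dose chemicals 24 h; isolate RNA, reverse-transcribe with oligo(dT), PCR-amplify, label with 6-FAM, digest with HpaI; size fragments by capillary electrophoresis. DMSO serves as negative control.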

[2] = molecular target: Glucocorticoid receptor (Homo sapiens) (UniProt P04150); test: ATG_GR_TRANS: Attagene TRANS-FACTORIAL HepG2 Assay for human Glucocorticoid Receptor (GR) (AID 2282978; active = hit-call score of the fitted dose curve at least 0.9, where 1 is the maximum;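 note: activators score as hits since higher reporter transcript over DMSO is fitted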); details: HepG2 Attagene TRANS GR reporter, mRNA transcription
Chain of Glucocorticoid receptor (Homo sapiens) (P04150 whole entry, looked up): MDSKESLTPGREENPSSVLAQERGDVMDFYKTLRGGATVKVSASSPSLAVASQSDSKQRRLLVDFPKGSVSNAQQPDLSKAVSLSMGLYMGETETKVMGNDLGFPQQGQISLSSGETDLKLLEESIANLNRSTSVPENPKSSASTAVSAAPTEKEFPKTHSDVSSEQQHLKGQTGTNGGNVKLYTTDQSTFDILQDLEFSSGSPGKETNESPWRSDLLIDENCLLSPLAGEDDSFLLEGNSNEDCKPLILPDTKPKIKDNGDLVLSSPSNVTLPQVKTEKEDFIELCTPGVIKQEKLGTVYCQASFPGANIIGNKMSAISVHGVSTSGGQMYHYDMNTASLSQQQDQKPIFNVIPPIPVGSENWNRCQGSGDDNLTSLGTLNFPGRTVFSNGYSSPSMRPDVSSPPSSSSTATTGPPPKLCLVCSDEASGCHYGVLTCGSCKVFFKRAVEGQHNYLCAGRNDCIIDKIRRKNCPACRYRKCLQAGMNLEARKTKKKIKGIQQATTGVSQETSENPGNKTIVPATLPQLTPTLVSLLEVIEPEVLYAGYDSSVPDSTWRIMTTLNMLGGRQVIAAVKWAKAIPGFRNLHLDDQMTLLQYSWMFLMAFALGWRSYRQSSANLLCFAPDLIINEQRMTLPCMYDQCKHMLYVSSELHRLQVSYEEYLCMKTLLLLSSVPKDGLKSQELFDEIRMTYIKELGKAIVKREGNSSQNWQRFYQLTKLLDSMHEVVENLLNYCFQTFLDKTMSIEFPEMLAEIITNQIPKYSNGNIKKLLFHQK
Procedure, shortened: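 After 24 h incubation with test chemical, transfected HepG2 cells were lysed for RNA; reporter cDNA was amplified, FAM-labelled, HpaI-digested and sized on a capillary analyser. Signal gain relative to DMSO was scored.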

[3] = molecular target: Oxysterols receptor LXR-alpha (Homo sapiens) (UniProt Q13133); test: ATG_LXRa_TRANS: Attagene TRANS-FACTORIAL HepG2 Assay for human Liver X Receptor alpha (LXRa) (AID 2282980; active = hit-call score of the fitted dose curve at least 0.9, where 1 is the maximum); details: HepG2 Attagene TRANS reporter, LXRa transactivation
Chain of Oxysterols receptor LXR-alpha (Homo sapiens) (Q13133 whole entry, looked up, the tested form may be a part): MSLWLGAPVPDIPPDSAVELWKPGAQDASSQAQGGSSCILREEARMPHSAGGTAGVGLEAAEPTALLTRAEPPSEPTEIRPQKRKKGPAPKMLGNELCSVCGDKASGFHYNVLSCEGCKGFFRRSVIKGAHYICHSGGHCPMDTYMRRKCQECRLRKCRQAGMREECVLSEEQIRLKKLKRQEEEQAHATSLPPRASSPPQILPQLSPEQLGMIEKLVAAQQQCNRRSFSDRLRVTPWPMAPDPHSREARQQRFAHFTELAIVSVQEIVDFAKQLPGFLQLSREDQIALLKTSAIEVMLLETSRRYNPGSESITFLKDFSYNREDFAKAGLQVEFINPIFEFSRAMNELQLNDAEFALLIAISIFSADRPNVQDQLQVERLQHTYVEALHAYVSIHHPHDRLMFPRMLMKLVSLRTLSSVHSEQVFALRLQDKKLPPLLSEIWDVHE
Procedure, shortened: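 Read-out: reporter transcript levels by RT-PCR plus capillary electrophoresis, fluorescence intensity. Transiently transfected HepG2, exogenous NR-GAL4 chimera, GAL4-UAS reporters; 24 h compound exposure. Activity = increase over DMSO negative control.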

[4] = ATG_M_32_TRANS: Attagene TRANS-FACTORIAL HepG2 Assay for M32 Transcription Factor (Internal Marker) (AID 2282984; active = hit-call score of the fitted dose curve at least 0.9, where 1 is the maximum;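 note: transcript level of a background control reporter unit measured by RT-PCR and capillary electrophoresis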); details: HepG2 Attagene TRANS M32 internal marker reporter
Procedure, shortened: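 Measures reporter mRNA induction in human HepG2 liver cells after 24 h chemical treatment. Transcripts from transiently transfected GAL4-UAS reporter units are amplified, fluorescently labelled and sized by capillary electrophoresis; gain of signal relative to DMSO.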

[5] = molecular target: Nuclear receptor subfamily 4 group A member 2 (Homo sapiens) (UniProt P43354); test: ATG_NURR1_TRANS: Attagene TRANS-FACTORIAL HepG2 Assay for human Nuclear Receptor Related Protein 1 (NURR1) (AID 2282985; active = hit-call score of the fitted dose curve at least 0.9, where 1 is the maximum); details: HepG2 Attagene TRANS reporter, mRNA readout
Chain of Nuclear receptor subfamily 4 group A member 2 (Homo sapiens) (P43354 whole entry, looked up, the tested form may be a part): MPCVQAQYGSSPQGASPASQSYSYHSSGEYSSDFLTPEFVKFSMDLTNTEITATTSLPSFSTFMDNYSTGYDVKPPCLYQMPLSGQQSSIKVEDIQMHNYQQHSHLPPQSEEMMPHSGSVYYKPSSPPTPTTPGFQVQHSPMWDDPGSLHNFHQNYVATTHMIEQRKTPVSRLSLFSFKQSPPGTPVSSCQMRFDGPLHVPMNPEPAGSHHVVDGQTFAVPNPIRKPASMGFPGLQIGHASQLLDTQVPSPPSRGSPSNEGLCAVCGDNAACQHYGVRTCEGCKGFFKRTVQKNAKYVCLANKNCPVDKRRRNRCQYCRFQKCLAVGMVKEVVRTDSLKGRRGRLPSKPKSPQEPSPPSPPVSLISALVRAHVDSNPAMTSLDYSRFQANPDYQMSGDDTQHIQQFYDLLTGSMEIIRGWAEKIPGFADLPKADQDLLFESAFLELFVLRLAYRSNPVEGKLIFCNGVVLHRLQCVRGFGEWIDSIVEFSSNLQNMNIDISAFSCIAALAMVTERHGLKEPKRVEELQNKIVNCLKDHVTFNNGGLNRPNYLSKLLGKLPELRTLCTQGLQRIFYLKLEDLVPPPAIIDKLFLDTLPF
Procedure, shortened: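 Transient transfection of HepG2, human liver cells, with multiple GAL4-UAS reporter transcription units. Cells dosed 24 h, RNA isolated, reverse-transcribed, PCR-amplified, FAM-labelled, HpaI-digested, sized by capillary electrophoresis. DMSO served as negative control.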

[6] = molecular target: Transcriptional activator Myb (Homo sapiens) (UniProt P10242); test: ATG_Myb_CIS: Attagene CIS-FACTORIAL HepG2 Assay for human Myeloblastosis (Myb) Proto-Oncogene Transcription Factor (AID 2282986); details: HepG2 Attagene CIS-FACTORIAL Myb reporter transcription; actives raise or lower the signal
Chain of Transcriptional activator Myb (Homo sapiens) (P10242 whole entry, looked up): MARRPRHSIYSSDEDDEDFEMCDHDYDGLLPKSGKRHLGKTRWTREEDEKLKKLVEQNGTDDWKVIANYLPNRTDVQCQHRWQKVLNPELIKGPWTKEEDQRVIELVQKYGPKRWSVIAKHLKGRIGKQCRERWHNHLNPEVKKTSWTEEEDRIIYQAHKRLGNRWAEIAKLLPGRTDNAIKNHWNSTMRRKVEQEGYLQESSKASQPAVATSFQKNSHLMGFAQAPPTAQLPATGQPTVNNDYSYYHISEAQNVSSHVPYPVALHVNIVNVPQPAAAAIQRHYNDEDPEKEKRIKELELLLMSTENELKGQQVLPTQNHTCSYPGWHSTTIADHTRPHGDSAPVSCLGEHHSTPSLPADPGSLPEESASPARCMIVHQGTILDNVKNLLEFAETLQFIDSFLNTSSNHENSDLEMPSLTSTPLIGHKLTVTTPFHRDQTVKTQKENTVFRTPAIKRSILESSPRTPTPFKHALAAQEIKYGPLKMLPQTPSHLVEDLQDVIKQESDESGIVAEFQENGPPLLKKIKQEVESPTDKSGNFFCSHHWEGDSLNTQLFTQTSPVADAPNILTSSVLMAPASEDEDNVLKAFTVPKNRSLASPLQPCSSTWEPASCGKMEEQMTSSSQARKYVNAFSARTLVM
Procedure, shortened: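 After 24 h of compound dosing, total RNA from transfected HepG2 cells is reverse-transcribed and the reporter sequences amplified, labeled and separated by capillary electrophoresis. Values come from bidirectional fitting against DMSO.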

[7] = molecular target: Nuclear respiratory factor 1 (Homo sapiens) (UniProt Q16656); test: ATG_NRF1_CIS: Attagene CIS-FACTORIAL HepG2 Assay for human Nuclear Respiratory Factor 1 (NRF1) Orphan Gene (AID 2282987); details: HepG2 NRF1 cis-element reporter, Attagene multiplex; actives raise or lower the signal
Chain of Nuclear respiratory factor 1 (Homo sapiens) (Q16656 whole entry, looked up): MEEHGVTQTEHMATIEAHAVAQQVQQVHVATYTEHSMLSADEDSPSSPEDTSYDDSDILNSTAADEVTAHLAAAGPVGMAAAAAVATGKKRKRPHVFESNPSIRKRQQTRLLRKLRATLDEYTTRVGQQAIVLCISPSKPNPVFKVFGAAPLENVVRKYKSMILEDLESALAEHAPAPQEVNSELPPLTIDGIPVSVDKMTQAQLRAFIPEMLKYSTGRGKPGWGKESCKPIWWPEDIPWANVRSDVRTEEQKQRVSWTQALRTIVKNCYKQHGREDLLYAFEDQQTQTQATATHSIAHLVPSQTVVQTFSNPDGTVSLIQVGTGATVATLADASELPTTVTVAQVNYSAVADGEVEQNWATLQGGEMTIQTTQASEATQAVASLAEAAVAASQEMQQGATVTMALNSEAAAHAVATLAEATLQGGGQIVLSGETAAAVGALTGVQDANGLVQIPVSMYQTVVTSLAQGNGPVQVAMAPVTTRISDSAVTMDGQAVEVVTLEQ
Procedure, shortened: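 Measured: fluorescent reporter-specific RT-PCR products from transfected HepG2 cells, separated by capillary electrophoresis. Exposure lasted 24 h. Analysis used bidirectional curve fitting with DMSO as negative control.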

[8] = ATG_NFI_CIS: Attagene CIS-FACTORIAL HepG2 Assay for human Nuclear Factor I (NFI) (AID 2282989); details: HepG2 cis-regulatory reporter, NFI response element transcription; actives raise or lower the signal
Procedure, shortened: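 Cells: human liver HepG2, transiently transfected with promoter-regulated reporter transcription units. Exposure 24 h. Detection: fluorescent RT-PCR products separated by capillary electrophoresis, normalised to DMSO negative control.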

[9] = molecular target: Myc proto-oncogene protein (Homo sapiens) (UniProt P01106); test: ATG_Myc_CIS: Attagene CIS-FACTORIAL HepG2 Assay for human Myelocytomatosis (Myc) Proto-Oncogene Transcription Factor (AID 2282990); details: HepG2, Attagene cis-reporter transcription factor activity; actives raise or lower the signal
Chain of Myc proto-oncogene protein (Homo sapiens) (P01106 whole entry, looked up): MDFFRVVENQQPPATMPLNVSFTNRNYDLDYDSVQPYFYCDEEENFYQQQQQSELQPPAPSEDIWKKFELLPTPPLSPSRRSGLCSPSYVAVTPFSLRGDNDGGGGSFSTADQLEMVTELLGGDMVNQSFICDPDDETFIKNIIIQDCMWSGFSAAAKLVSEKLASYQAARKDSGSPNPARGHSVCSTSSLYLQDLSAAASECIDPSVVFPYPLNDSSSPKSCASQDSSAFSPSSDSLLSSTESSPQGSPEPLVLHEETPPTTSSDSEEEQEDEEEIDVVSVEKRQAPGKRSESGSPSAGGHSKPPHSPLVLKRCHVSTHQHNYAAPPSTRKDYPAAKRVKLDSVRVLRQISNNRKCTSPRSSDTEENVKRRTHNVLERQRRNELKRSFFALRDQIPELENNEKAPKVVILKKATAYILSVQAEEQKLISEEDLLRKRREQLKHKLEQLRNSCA
Procedure, shortened: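 HepG2, transient MRTU transfection (cis promoters, endogenous TFs); 24 h dosing; TriZol RNA → oligo(dT) RT → PCR → 6-FAM primer extension → HpaI cut → CE. Bidirectional fit vs DMSO.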

[10] = ATG_NRF2_ARE_CIS: Attagene CIS-FACTORIAL HepG2 Assay for human Nuclear Factor Erythroid 2 Related Factor 2 (NFR2) response to Antioxidant Response Elements (ARE) (AID 2282992); details: HepG2 Attagene ARE/NRF2 reporter, transcription factor activity; actives raise or lower the signal;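 for AC50: reporter mRNA level measured by RT-PCR and capillary electrophoresis fluorescence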
Procedure, shortened: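 Cis-factorial assay: transfected HepG2 reporter library, 24 h dosing, mRNA readout via RT-PCR/CE; DMSO-referenced bidirectional analysis.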

[11] = ATG_Oct_MLP_CIS: Attagene CIS-FACTORIAL HepG2 Assay for human Octamer-Binding Transcription Factor (Oct) (AID 2282993); details: HepG2 Attagene cis-factorial Oct reporter, mRNA; actives raise or lower the signal
Procedure, shortened: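 HepG2, transient MRTU transfection, cis promoter elements; 24 h dosing; RT-PCR/CE fluorescence read-out of reporter mRNA; fit both directions vs DMSO.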

[12] = molecular target: Cellular tumor antigen p53 (Homo sapiens) (UniProt P04637); test: ATG_p53_CIS: Attagene CIS-FACTORIAL HepG2 Assay for human p53 Transcription Factor (AID 2282994); details: HepG2 p53 cis-element reporter, Attagene mRNA; actives raise or lower the signal
Procedure, shortened: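 Using HepG2 hepatoma cells carrying cis-acting multiplexed reporters, mRNA induction is detected after a 24 h exposure. Gain- and loss-of-signal responses are fitted relative to DMSO-treated cells.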

[13] = molecular target: Oxysterols receptor LXR-beta (Homo sapiens) (UniProt P55055); test: ATG_LXRb_TRANS: Attagene TRANS-FACTORIAL HepG2 Assay for human Liver X Receptor beta (LXRb) (AID 2282981; active = hit-call score of the fitted dose curve at least 0.9, where 1 is the maximum); details: HepG2 Attagene TRANS GAL4-LXRb reporter, mRNA
Chain of Oxysterols receptor LXR-beta (Homo sapiens) (P55055 whole entry, looked up, the tested form may be a part): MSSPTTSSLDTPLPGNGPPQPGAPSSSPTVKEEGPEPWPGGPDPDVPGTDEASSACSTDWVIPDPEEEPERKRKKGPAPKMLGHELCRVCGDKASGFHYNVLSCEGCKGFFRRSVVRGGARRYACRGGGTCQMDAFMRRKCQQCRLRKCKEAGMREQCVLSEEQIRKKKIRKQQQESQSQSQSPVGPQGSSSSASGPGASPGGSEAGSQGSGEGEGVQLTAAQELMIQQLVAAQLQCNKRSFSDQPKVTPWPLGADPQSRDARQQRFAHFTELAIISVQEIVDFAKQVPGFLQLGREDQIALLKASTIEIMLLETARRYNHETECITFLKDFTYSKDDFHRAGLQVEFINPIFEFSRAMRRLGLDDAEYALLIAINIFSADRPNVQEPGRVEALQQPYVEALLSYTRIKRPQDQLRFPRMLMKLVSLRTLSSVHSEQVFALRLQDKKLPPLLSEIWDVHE
Procedure, shortened: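 Transient transfection HepG2 (multiplexed RTUs, GAL4-UAS); NR-Gal4 chimera; 24 h exposure; RNA → RT-PCR → 6-FAM primer extension → HpaI → CE; increase vs DMSO.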

[14] = molecular target: Hepatocyte nuclear factor 4-alpha (Homo sapiens) (UniProt P41235); test: ATG_HNF4a_TRANS: Attagene TRANS-FACTORIAL HepG2 Assay for human Hepatocyte Nuclear Factor 4 alpha (HNF4a) (AID 2282982; active = hit-call score of the fitted dose curve at least 0.9, where 1 is the maximum); details: HepG2 HNF4a transactivation reporter, mRNA readout
Chain of Hepatocyte nuclear factor 4-alpha (Homo sapiens) (P41235 whole entry, looked up, the tested form may be a part): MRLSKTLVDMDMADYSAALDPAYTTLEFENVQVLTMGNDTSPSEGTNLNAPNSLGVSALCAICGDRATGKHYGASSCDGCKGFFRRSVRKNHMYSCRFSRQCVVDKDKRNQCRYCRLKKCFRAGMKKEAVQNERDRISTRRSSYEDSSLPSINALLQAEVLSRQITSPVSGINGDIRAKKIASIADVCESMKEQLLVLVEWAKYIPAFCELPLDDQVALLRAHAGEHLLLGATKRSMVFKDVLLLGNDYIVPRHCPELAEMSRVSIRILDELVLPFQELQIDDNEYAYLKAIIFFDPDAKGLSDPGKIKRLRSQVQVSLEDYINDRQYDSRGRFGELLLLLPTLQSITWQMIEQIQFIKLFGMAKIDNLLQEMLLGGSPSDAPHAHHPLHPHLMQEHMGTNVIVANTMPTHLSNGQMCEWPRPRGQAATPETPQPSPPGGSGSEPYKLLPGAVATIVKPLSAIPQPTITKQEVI
Procedure, shortened: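 Readout is fluorescent reporter-transcript fragments resolved by capillary electrophoresis after RT-PCR from HepG2 cells dosed for 24 h. Cells carried transfected GAL4-UAS reporter constructs measuring exogenous NR-GAL4 chimera activity; DMSO served as baseline.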

[15] = ATG_M_06_TRANS: Attagene TRANS-FACTORIAL HepG2 Assay for M06 Transcription Factor (Internal Marker) (AID 2282983; active = hit-call score of the fitted dose curve at least 0.9, where 1 is the maximum); details: HepG2 Attagene TRANS M06 internal marker reporter
Procedure, shortened: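 After a 24 h chemical treatment of transfected HepG2, RNA underwent DNase I treatment, reverse transcription and reporter-specific PCR; labelled, HpaI-digested products were sized by capillary electrophoresis. Signal increase relative to DMSO defined activity.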

[16] = molecular target: Bile acid receptor (Homo sapiens) (UniProt Q96RI1); test: ATG_FXR_TRANS: Attagene TRANS-FACTORIAL HepG2 Assay for Farnesoid X Receptor (FXR) (AID 2282979; active = hit-call score of the fitted dose curve at least 0.9, where 1 is the maximum;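 note: hits raise reporter mRNA above DMSO so AC50 marks FXR activation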); details: HepG2 Attagene TRANS FXR-GAL4 reporter transcription
Procedure, shortened: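 Read-out: fluorescent reporter transcripts quantified by capillary electrophoresis after RT-PCR of total RNA. Source cells were HepG2 transiently carrying chimeric NR-GAL4 plus GAL4-UAS reporter units, dosed 24 h. Activity fitted upward relative to DMSO baseline.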

SMILES: C=COCC1CCC(COC=C)CC1 (stereo unspecified)
- outcome [1]: inactive
- outcome [2]: inactive
- outcome [3]: inactive
- outcome [4]: inactive
- outcome [5]: inactive
- outcome [6]: inactive
- outcome [7]: inactive
- outcome [8]: inactive
- outcome [9]: inactive
- AC50 [10]: 179 µM (active)
- outcome [11]: inactive
- outcome [12]: inactive

SMILES: COc1ccc2[nH]cc(CCNC(C)=O)c2c1
- outcome [1]: inactive
- outcome [2]: inactive
- outcome [3]: inactive
- outcome [13]: inactive
- outcome [14]: inactive
- outcome [15]: inactive
- outcome [4]: inactive
- outcome [5]: inactive
- outcome [6]: inactive
- outcome [7]: inactive
- outcome [8]: inactive
- outcome [9]: inactive
- outcome [10]: inactive
- outcome [11]: inactive
- outcome [12]: inactive

SMILES: Nc1ccc(O)c(N)c1
- outcome [1]: inactive
- outcome [13]: inactive
- outcome [4]: inactive
- outcome [5]: inactive
- outcome [6]: inactive
- outcome [7]: inactive
- outcome [8]: inactive
- outcome [9]: inactive
- AC50 [10]: 43.9 µM (active)
- outcome [11]: inactive
- outcome [12]: inactive

SMILES: CN1CCc2cccc3c2[C@H]1Cc1ccc(O)c(O)c1-3
- outcome [1]: inactive
- outcome [2]: inactive
- outcome [16]: inactive
- outcome [13]: inactive
- outcome [14]: inactive
- outcome [15]: inactive
- outcome [6]: inactive
- AC50 [7]: 3.59 µM (active)
- outcome [8]: inactive
- outcome [9]: inactive
- AC50 [10]: 5.05 µM (active)
- outcome [11]: inactive
- outcome [12]: inactive

SMILES: CCOc1ccc(NC(C)=O)cc1
- outcome [1]: inactive
- outcome [2]: inactive
- outcome [3]: inactive
- outcome [14]: inactive
- outcome [4]: inactive
- outcome [8]: inactive
- outcome [9]: inactive
- outcome [10]: inactive
- outcome [11]: inactive
- outcome [12]: inactive
